Data on 60 compounds can be found in paper PMC4336329 (PLoS ONE, 2015).

Screen size: about 310,000 compounds; about 2,200 (0.71%) showed an effect of 50% or more. Effects have a minus sign here. Only a selection was taken, and strong results are over-represented in it overall.

In the assay the target is human ether-à-go-go-related gene (hERG) potassium channel (human, UniProt Q12809). The experiment in a line: primary screen, population patch clamp on CHO cells stably expressing hERG; higher = less effect of the substance.
Sequence of human ether-à-go-go-related gene (hERG) potassium channel (Q12809 whole entry, looked up): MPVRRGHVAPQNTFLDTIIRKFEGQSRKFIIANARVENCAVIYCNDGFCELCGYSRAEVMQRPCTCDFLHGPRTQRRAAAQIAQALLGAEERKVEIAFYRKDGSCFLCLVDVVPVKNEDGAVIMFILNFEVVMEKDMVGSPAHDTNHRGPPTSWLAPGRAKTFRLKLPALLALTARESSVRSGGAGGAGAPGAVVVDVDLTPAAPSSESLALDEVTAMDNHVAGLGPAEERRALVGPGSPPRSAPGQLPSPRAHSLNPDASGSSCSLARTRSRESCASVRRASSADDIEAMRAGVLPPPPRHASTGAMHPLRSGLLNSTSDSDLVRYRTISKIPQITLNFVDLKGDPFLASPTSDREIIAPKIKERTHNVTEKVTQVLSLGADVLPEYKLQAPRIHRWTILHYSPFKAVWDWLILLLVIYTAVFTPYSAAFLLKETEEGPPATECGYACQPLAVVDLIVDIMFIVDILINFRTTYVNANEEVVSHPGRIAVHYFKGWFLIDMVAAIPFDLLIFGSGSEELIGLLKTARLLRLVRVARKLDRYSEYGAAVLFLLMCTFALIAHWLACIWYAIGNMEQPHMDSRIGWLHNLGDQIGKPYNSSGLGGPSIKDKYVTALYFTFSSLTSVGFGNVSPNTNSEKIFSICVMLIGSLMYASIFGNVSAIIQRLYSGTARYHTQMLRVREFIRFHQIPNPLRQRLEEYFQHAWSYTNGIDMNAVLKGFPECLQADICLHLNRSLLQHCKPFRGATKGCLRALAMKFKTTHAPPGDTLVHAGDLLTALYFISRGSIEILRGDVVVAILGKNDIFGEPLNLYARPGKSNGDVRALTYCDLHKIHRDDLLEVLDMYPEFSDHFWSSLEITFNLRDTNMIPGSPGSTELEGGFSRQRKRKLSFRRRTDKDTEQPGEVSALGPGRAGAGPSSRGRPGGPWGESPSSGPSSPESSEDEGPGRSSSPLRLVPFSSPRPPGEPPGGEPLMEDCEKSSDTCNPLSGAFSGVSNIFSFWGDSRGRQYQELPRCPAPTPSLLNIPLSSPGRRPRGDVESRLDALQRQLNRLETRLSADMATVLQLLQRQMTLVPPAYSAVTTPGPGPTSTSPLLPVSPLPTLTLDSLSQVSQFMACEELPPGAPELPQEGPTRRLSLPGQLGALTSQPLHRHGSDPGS
On to `CSc1ccc(CN2CCN(C(=O)COc3ccc(C)cc3)CC2)cc1.O=C(O)C(=O)O`, for which the “hERG current change (%, negative = inhibition) at 1uM” value is on record as -19.3%.

Take `NC(=O)Cn1cnc2nc3n(c2c1=O)CCC3`: the “hERG current change (%, negative = inhibition) at 1uM” value is given as -2.24%.

Turning to `COCCCNCCCCOc1ccc(Br)cc1Cl.O=C(O)C(=O)O`, the “hERG current change (%, negative = inhibition) at 1uM” value was -61.5%.

`CC(=O)c1cccc(NC(=O)C2CCCN(S(=O)(=O)c3ccccc3)C2)c1` (stereo not drawn): the “hERG current change (%, negative = inhibition) at 1uM” value worked out at 7.51%.

Turning to `COC(=O)CSc1nnc(-c2ccoc2C)n1-c1ccc(OC)cc1`, the “hERG current change (%, negative = inhibition) at 1uM” value is recorded as 8.81%.

Regarding `CCOc1ccccc1N1CCN(C(=O)CCCN2C(=O)c3cccc4cccc(c34)C2=O)CC1`, the “hERG current change (%, negative = inhibition) at 1uM” value was 2.15%.

As to `CN1CCN(C(=O)/C(C#N)=C/c2ccc(F)cc2)CC1.Cl`, the “hERG current change (%, negative = inhibition) at 1uM” value came out at 1.43%.

As to `CCn1c(N2CCN(Cc3ccc([N+](=O)[O-])cc3)CC2)nc2ccccc21.Cl`, the “hERG current change (%, negative = inhibition) at 1uM” value is listed as -81.2%.

For the compound `COC(=O)COc1ccc(NC(=O)C(c2ccccc2)c2ccccc2)cc1`, the “hERG current change (%, negative = inhibition) at 1uM” value was 6.63%.

For the compound `Cc1ccc(N(CC(O)CN2CCCCC2)S(=O)(=O)c2ccccc2)cc1` (stereo not drawn), the “hERG current change (%, negative = inhibition) at 1uM” value is -68.7%.

Take `Cc1ccc(-n2nc(C(=O)O)cc2-c2ccc(Cl)cc2)cc1`: the “hERG current change (%, negative = inhibition) at 1uM” value is recorded as 8.61%.

As for `OCC1(CC2CCCCO2)CCN(C/C=C/c2ccccc2)CC1` (stereo not drawn), the “hERG current change (%, negative = inhibition) at 1uM” value is recorded as -2.99%.

Consider `CN1CCN(C(=O)c2ccc(Oc3ccc([N+](=O)[O-])cc3)cc2)CC1`, for which the “hERG current change (%, negative = inhibition) at 1uM” value is recorded as -11.7%.

Consider `COc1cccc2c3c(c(C)nc12)CCN3c1ccccc1`, for which the “hERG current change (%, negative = inhibition) at 1uM” value is recorded as -8.76%.

Regarding `CCOC(=O)C1CCN(S(=O)(=O)c2ccc3[nH]c(=O)ccc3c2)CC1`, the “hERG current change (%, negative = inhibition) at 1uM” value is listed as -2.48%.

Regarding `COc1cc(CN2CCC(n3nccc3NC(=O)C3CCOC3)CC2)ccc1F` (stereo not drawn), the “hERG current change (%, negative = inhibition) at 1uM” value is 2.37%.

On to `Cc1occc1-c1nnc(SCC(=O)Nc2nccs2)n1Cc1ccco1`, for which the “hERG current change (%, negative = inhibition) at 1uM” value is reported as 3.28%.

For the compound `Cc1[nH]c(C)c(S(=O)(=O)NCCc2ccc(S(N)(=O)=O)cc2)c1C(=O)N1CCCC1`, the “hERG current change (%, negative = inhibition) at 1uM” value is reported as 12.3%.

On to `COc1ccc(O)c(C2(O)C(=O)c3ccccc3C2=O)c1`, for which the “hERG current change (%, negative = inhibition) at 1uM” value is on record as 14.2%.

As for `O=C(Cn1cc2c(n1)CCCC2)N1CCCC1`, the “hERG current change (%, negative = inhibition) at 1uM” value is reported as 8.36%.

For `COCCNc1nc(SCC(=O)N2CCN(c3ccccc3OC)CC2)nc2ccccc12`, the “hERG current change (%, negative = inhibition) at 1uM” value is -92.9%.

In the case of `O=C(Nc1ccccc1N1CCCC1)c1cc(S(=O)(=O)N2CCOCC2)ccc1Cl`, the “hERG current change (%, negative = inhibition) at 1uM” value amounted to -9.58%.

In the case of `Cc1ccc2[nH]c(=O)c(-c3nc4ccccn4c3NCc3ccco3)cc2c1`, the “hERG current change (%, negative = inhibition) at 1uM” value worked out at -4.3%.

As for `COc1ccccc1/C=C/C=N/NC(=O)c1cccs1`, the “hERG current change (%, negative = inhibition) at 1uM” value is listed as 16.1%.

`CCN(c1ccccc1)c1nc(=O)c2cccnc2s1`: the “hERG current change (%, negative = inhibition) at 1uM” value is reported as 5.88%.

Turning to `CCOC(=O)C1(Cc2cccc(OC)c2)CCN(Cc2ccccc2OC)CC1`, the “hERG current change (%, negative = inhibition) at 1uM” value is -18.5%.

For the compound `CCN(CC)CCNC(=O)c1ccc(NC(=O)c2ccc(Cl)c(S(=O)(=O)N3CCCCCC3)c2)cc1.Cl`, the “hERG current change (%, negative = inhibition) at 1uM” value was 1.9%.

As to `COC(=O)/C(=C1/Oc2cc(C)oc(=O)c2S1)C(F)(F)F`, the “hERG current change (%, negative = inhibition) at 1uM” value turned out to be 13.6%.

For the compound `CCCCn1c(N)c(N(CC)C(=O)c2ccc(C#N)cc2)c(=O)[nH]c1=O`, the “hERG current change (%, negative = inhibition) at 1uM” value is reported as 14.4%.

As to `CCc1ccc(CN2CCC(n3nccc3NC(=O)c3ccccc3Cl)CC2)cc1`, the “hERG current change (%, negative = inhibition) at 1uM” value is listed as -92.3%.

Turning to `CN(C)CCCN(C(=O)CCc1ccccc1)c1nc2ccc(F)cc2s1.Cl`, the “hERG current change (%, negative = inhibition) at 1uM” value is recorded as -24.8%.

With `O=C(NCCS(=O)(=O)N1CCC2(CC1)OCCO2)c1ccc(F)cc1`, the “hERG current change (%, negative = inhibition) at 1uM” value was 13.2%.

Regarding `OCC1(CCOc2ccccc2)CCN(Cc2ccccc2OC(F)F)CC1`, the “hERG current change (%, negative = inhibition) at 1uM” value was -54.4%.

For `CCS(=O)(=O)NCCCc1ccccc1`, the “hERG current change (%, negative = inhibition) at 1uM” value is reported as -5.33%.

As to `CCCN1CCC(=O)N([C@H](COc2ccccc2)c2ccccc2)CC1`, the “hERG current change (%, negative = inhibition) at 1uM” value was -76.5%.

Turning to `CCC1C(=O)CC(c2ccccc2)NC1c1ccccc1` (stereo not drawn), the “hERG current change (%, negative = inhibition) at 1uM” value amounted to 5.67%.

Regarding `CN1C2C=C(N(CCc3c[nH]c4ccccc34)C(=O)c3ccc(Cl)cc3)CC1CC2.Cl` (stereo not drawn), the “hERG current change (%, negative = inhibition) at 1uM” value is listed as -41.4%.

Regarding `CCN(CC)CCOC(=O)C(Cc1cccc2ccccc12)CC1CCCO1.O=C(O)C(=O)O` (stereo not drawn), the “hERG current change (%, negative = inhibition) at 1uM” value is -20.2%.

As to `CC(=O)N1CCN(CC(=O)Nc2cc([N+](=O)[O-])ccc2Cl)CC1`, the “hERG current change (%, negative = inhibition) at 1uM” value was 1.54%.

For the compound `CC(C)CN1CCC(=O)N([C@H](CO)c2ccccc2)CC1`, the “hERG current change (%, negative = inhibition) at 1uM” value was 12.6%.

For `Cc1ccc(Nc2nc(N)nc(CN3CCN(c4ccccc4)CC3)n2)cc1Cl`, the “hERG current change (%, negative = inhibition) at 1uM” value was -10.8%.

Turning to `Br.CCCCCN1C2=NCCN2c2ccccc21`, the “hERG current change (%, negative = inhibition) at 1uM” value is listed as -58.9%.

For the compound `C#CCNC(=O)C1=C[C@H](c2ccc(Br)cc2)C[C@H](OCCCCO)O1`, the “hERG current change (%, negative = inhibition) at 1uM” value was 11.3%.

Regarding `COc1ccc2[nH]c(C)c(CCN(Cc3cccs3)C(=S)Nc3ccccc3)c2c1`, the “hERG current change (%, negative = inhibition) at 1uM” value is 6.37%.

As to `CN(C)CCCN(C(=O)C1=COCCO1)c1nc2ccc(Br)cc2s1.Cl`, the “hERG current change (%, negative = inhibition) at 1uM” value is given as -25.1%.

Take `CCn1cc(C2=NC(CCSC)CO2)c2ccccc21` (stereo not drawn): the “hERG current change (%, negative = inhibition) at 1uM” value amounted to 12%.

`Br.CC(C)(C)C(=O)CN1C2=NCCN2c2ccccc21`: the “hERG current change (%, negative = inhibition) at 1uM” value amounted to 2.72%.

For `Cc1ccc(CN2CCN(Cc3cccc4c3OCO4)CC2CCO)cc1` (stereo not drawn), the “hERG current change (%, negative = inhibition) at 1uM” value is on record as -16.1%.

`COc1ccc(C[C@H]2CN3C(=NC[C@H]3C)N2CCNC(=O)CCC2CCCCC2)cc1`: the “hERG current change (%, negative = inhibition) at 1uM” value is on record as -51.9%.

For `CS(=O)(=O)N(CC(=O)N1CCN(Cc2ccccc2)CC1)c1cccc(Cl)c1`, the “hERG current change (%, negative = inhibition) at 1uM” value is reported as -23%.

Regarding `COc1ccc(-c2cc(-c3cccs3)nc(OC)c2C#N)cc1OC`, the “hERG current change (%, negative = inhibition) at 1uM” value is 24.6%.

On to `CCCN1C2=NCCCN2c2ccccc21.Cl`, for which the “hERG current change (%, negative = inhibition) at 1uM” value is recorded as 7.07%.

For the compound `Cl.OC(c1ccccc1)(c1ccccc1)C1CN2CCC1CC2` (stereo not drawn), the “hERG current change (%, negative = inhibition) at 1uM” value is -1.7%.

Consider `Cc1ccccc1N(C(=O)Cc1cccs1)C(C(=O)NC1CCCCC1)c1cn(C)nc1C` (stereo not drawn), for which the “hERG current change (%, negative = inhibition) at 1uM” value is -0.242%.

Consider `c1ccc(Cc2noc(CN3CCN(C4CCc5ccccc5C4)CC3)n2)cc1` (stereo not drawn), for which the “hERG current change (%, negative = inhibition) at 1uM” value is -76.1%.

Turning to `COc1ccccc1N1CCN(C2CCCN(C(=O)CCC(=O)N(C)C)C2)CC1` (stereo not drawn), the “hERG current change (%, negative = inhibition) at 1uM” value was -3.24%.

As for `CCOc1ccc(NC(=O)CN2CCN(S(=O)(=O)c3ccc(Cl)cc3)CC2)cc1`, the “hERG current change (%, negative = inhibition) at 1uM” value turned out to be 10.8%.

Regarding `O=c1c(C=NCCCn2ccnc2)c(-c2ccccc2)[nH]n1-c1nc2ccccc2s1`, the “hERG current change (%, negative = inhibition) at 1uM” value is reported as -26.9%.

Take `COC(=O)c1ccccc1NC(=S)NC(=O)c1ccc2c(c1)OCO2`: the “hERG current change (%, negative = inhibition) at 1uM” value stood at 20.6%.

Turning to `COc1ccc(C[C@H]2CN3C(=NC[C@@H]3C)N2CCNC(=O)CCC2CCCCC2)cc1`, the “hERG current change (%, negative = inhibition) at 1uM” value is recorded as -63.7%.
